Hit rate of the full screen: of about 5,500 compounds, about 2,000 (36%) were called active. About 18% were inconclusive and are not listed. The list shows a part of the results. A number with no mark means an inactive call. Rule as the data show it: active = normalized growth mostly below about 0.91 (no sharp cut-off); inconclusive = no clear call, values can overlap the other calls; inactive = mostly above about 0.92.
Assay: chemical genetic growth profiling, strain panel (AID 1159580);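 also: tested at 20 µM; growth read once vehicle control cultures reached saturation at 30 °C; 1 = growth at the plate median or of vehicle wells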
Settings: S. cerevisiae deletion strains, growth OD
[1] = locus YAL013W, strain DEP1, stronger effect = lower value
[2] = locus YCL061C, strain MRC1, stronger effect = lower value
[3] = locus YGR078C, strain PAC10, stronger effect = lower value
[4] = locus YHR030C, strain SLT2, stronger effect = lower value
[5] = locus YJR075W, strain HOC1, stronger effect = lower value
[6] = locus YNL128W, strain TEP1, stronger effect = lower value
[7] = locus YNL153C, strain GIM3, stronger effect = lower value
[8] = locus YNL322C, strain KRE1, stronger effect = lower value
[9] = locus YPL241C, strain CIN2, stronger effect = lower value
[10] = locus YAL040C, strain CLN3, stronger effect = lower value
[11] = locus YCL061C, strain MRC1 (second series), stronger effect = lower value
[12] = locus YDR363W, strain ESC2, stronger effect = lower value
[13] = locus YER002W, strain NOP16, stronger effect = lower value
[14] = locus YHR079C, strain IRE1, stronger effect = lower value
[15] = locus YJL095W, strain BCK1, stronger effect = lower value
[16] = locus YJR066W, strain TOR1, stronger effect = lower value
[17] = locus YLR113W, strain HOG1, stronger effect = lower value
[18] = locus YNL175C, strain NOP13, stronger effect = lower value
[19] = locus YNL183C, strain NPR1, stronger effect = lower value
[20] = locus YNL197C, strain WHI3, stronger effect = lower value
[21] = locus YNL224C, strain SQS1, stronger effect = lower value
[22] = locus YOR083W, strain WHI5 (second series), stronger effect = lower value
[23] = locus YOR231W, strain MKK1, stronger effect = lower value
[24] = locus YPL256C, strain CLN2, stronger effect = lower value

Cc1cccc(C)c1N=C1SCCS1
normalized growth [1]: 1 | normalized growth (locus YBR229C, strain ROT2, stronger effect = lower value): 0.99 | normalized growth [2]: 0.982 | normalized growth (locus YDL101C, strain DUN1, stronger effect = lower value): 0.986 | normalized growth (locus YDL134C, strain PPH21, stronger effect = lower value): 1.02 | normalized growth (locus YDR150W, strain NUM1, stronger effect = lower value): 0.902 | normalized growth (locus YEL061C, strain CIN8, stronger effect = lower value): 1.01 | normalized growth [3]: 0.99 | normalized growth (locus YGR229C, strain SMI1, stronger effect = lower value): 0.997 | normalized growth [4]: 0.929 | normalized growth (locus YHR087W, strain rtc3, stronger effect = lower value): 0.988 | normalized growth (locus YJR043C, strain POL32, stronger effect = lower value): 0.995 | normalized growth [5]: 0.996 | normalized growth (locus YKL190W, strain CNB1, stronger effect = lower value): 1 | normalized growth (locus YLR039C, strain RIC1, stronger effect = lower value): 0.941 | normalized growth (locus YLR058C, strain SHM2 (second series), stronger effect = lower value): 0.996 | normalized growth (locus YLR085C, strain ARP6, stronger effect = lower value): 0.99 | normalized growth (locus YLR262C, strain YPT6, stronger effect = lower value): 0.978 | normalized growth (locus YML094W, strain GIM5, stronger effect = lower value): 0.978 | normalized growth (locus YMR219W, strain ESC1, stronger effect = lower value): 0.996 | normalized growth (locus YMR263W, strain SAP30, stronger effect = lower value): 0.934 | normalized growth (locus YMR307W, strain GAS1, stronger effect = lower value): 0.93 | normalized growth [6]: 1 | normalized growth [7]: 0.966 | normalized growth (locus YNL298W, strain CLA4 (second series), stronger effect = lower value): 0.99 | normalized growth [8]: 0.988 | normalized growth (locus YNR030W, strain Alg12, stronger effect = lower value): 1 | normalized growth (locus YPL055C, strain LGE1, stronger effect = lower value): 0.906 | normalized growth [9]: 0.865 | normalized growth (locus YPR135W, strain CTF4, stronger effect = lower value): 0.887

CN(C)CCC(c1ccc(Cl)cc1)c1ccccn1 (stereo not drawn)
normalized growth [10]: 0.987 | normalized growth [11]: 0.999 | normalized growth [12]: 0.993 | normalized growth [13]: 0.987 | normalized growth [3]: 1.01 | normalized growth [4]: 0.962 | normalized growth [14]: 0.97 | normalized growth [15]: 0.999 | normalized growth [16]: 0.927 | normalized growth [5]: 0.991 | normalized growth [17]: 1.01 | normalized growth [7]: 0.998 | normalized growth [18]: 1 | normalized growth [19]: 0.941 | normalized growth [20]: 1.03 | normalized growth [21]: 1.01 | normalized growth [8]: 0.992 | normalized growth [22]: 1.01 | normalized growth [23]: 0.971 | normalized growth [9]: 0.998 | normalized growth [24]: 0.94

Cc1cccc(C)c1OCC(N)C(C)C (stereo not drawn)
normalized growth [1]: 1.01 | normalized growth [10]: 0.995 | normalized growth [11]: 1 | normalized growth [12]: 0.999 | normalized growth [13]: 0.998 | normalized growth [5]: 1.01 | normalized growth [6]: 0.988 | normalized growth [7]: 1.02 | normalized growth [18]: 1.02 | normalized growth [20]: 1 | normalized growth [21]: 0.998 | normalized growth [22]: 1

O=C(OOC(=O)c1ccccc1)c1ccccc1
normalized growth (locus YAL021C, strain ccr4, stronger effect = lower value): 0.969 | normalized growth (locus YAL026C, strain drs2, stronger effect = lower value): 0.952 | normalized growth (locus YAL030W, strain snc1, stronger effect = lower value): 0.976 | normalized growth (locus YBL061C, strain skt5, stronger effect = lower value): 0.962 | normalized growth (locus YBR009C, strain hhf1, stronger effect = lower value): 0.96 | normalized growth (locus YBR023C, strain chs3, stronger effect = lower value): 0.977 | normalized growth (locus YBR171W, strain sec66, stronger effect = lower value): 0.948 | normalized growth (locus YBR231C, strain swc5, stronger effect = lower value): 0.978 | normalized growth (locus YBR279W, strain paf1, stronger effect = lower value): 0.991 | normalized growth (locus YCL011C, strain gbp2, stronger effect = lower value): 0.962 | normalized growth (locus YCL016C, strain dcc1, stronger effect = lower value): 0.956 | normalized growth [2]: 0.96 | normalized growth (locus YCL069W, strain vba3, stronger effect = lower value): 0.993 | normalized growth (locus YCR088W, strain abp1, stronger effect = lower value): 0.998 | normalized growth (locus YDL005C, strain med2, stronger effect = lower value): 0.977 | normalized growth (locus YDL040C, strain nat1, stronger effect = lower value): 0.992 | normalized growth (locus YDR001C, strain nth1, stronger effect = lower value): 0.976 | normalized growth (locus YDR069C, strain doa4, stronger effect = lower value): 0.965 | normalized growth (locus YDR137W, strain rgp1, stronger effect = lower value): 0.959 | normalized growth (locus YDR159W, strain sac3, stronger effect = lower value): 0.94 | normalized growth (locus YDR195W, strain ref2): 1.01 | normalized growth (locus YDR297W, strain sur2, stronger effect = lower value): 0.982 | normalized growth (locus YDR334W, strain swr1, stronger effect = lower value): 0.92 | normalized growth (locus YDR335W, strain msn5, stronger effect = lower value): 0.986 | normalized growth (locus YDR392W, strain spt3, stronger effect = lower value): 0.933 | normalized growth (locus YEL003W, strain gim4, stronger effect = lower value): 0.989 | normalized growth (locus YEL037C, strain rad23, stronger effect = lower value): 0.977 | normalized growth (locus YEL061C, strain CIN8 (second series), stronger effect = lower value): 0.985 | normalized growth (locus YER015W, strain faa2, stronger effect = lower value): 0.959 | normalized growth (locus YER016W, strain bim1, stronger effect = lower value): 0.993 | normalized growth (locus YER111C, strain swi4, stronger effect = lower value): 0.972 | normalized growth (locus YER155C, strain BEM2 (second series), stronger effect = lower value): 0.971 | normalized growth (locus YFR010W, strain ubp6, stronger effect = lower value): 0.948 | normalized growth (locus YGL167C, strain pmr1, stronger effect = lower value): 0.965 | normalized growth (locus YGL173C, strain kem1, stronger effect = lower value): 0.956 | normalized growth (locus YGL227W, strain vid30, stronger effect = lower value): 0.981 | normalized growth (locus YGL240W, strain doc1, stronger effect = lower value): 0.989 | normalized growth (locus YGL253W, strain hxk2, stronger effect = lower value): 0.96 | normalized growth (locus YHR013C, strain ard1, stronger effect = lower value): 0.959 | normalized growth (locus YHR027C, strain rpn1, stronger effect = lower value): 0.95 | normalized growth [4]: 0.842 (active) | normalized growth [14]: 0.799 (active) | normalized growth (locus YHR142W, strain chs7, stronger effect = lower value): 0.95 | normalized growth (locus YJL092W, strain hpr5, stronger effect = lower value): 0.97 | normalized growth (locus YJL095W, strain BCK1 (second series), stronger effect = lower value): 0.993 | normalized growth [15]: 0.812 (active) | normalized growth (locus YJL115W, strain asf1, stronger effect = lower value): 0.95 | normalized growth (locus YJL129C, strain trk1, stronger effect = lower value): 0.991 | normalized growth (locus YJL154C, strain vps35, stronger effect = lower value): 0.984 | normalized growth (locus YJL164C, strain tpk1, stronger effect = lower value): 0.983 | normalized growth (locus YJL166W, strain qcr8, stronger effect = lower value): 0.964 | normalized growth (locus YJL187C, strain SWE1, stronger effect = lower value): 0.981 | normalized growth [16]: 0.82 (active) | normalized growth (locus YKL160W, strain elf1, stronger effect = lower value): 0.969 | normalized growth (locus YKR026C, strain gcn3, stronger effect = lower value): 0.979 | normalized growth (locus YKR091W, strain srl3, stronger effect = lower value): 0.976 | normalized growth (locus YLL001W, strain dnm1, stronger effect = lower value): 0.941 | normalized growth (locus YLL026W, stronger effect = lower value): 0.974 | normalized growth (locus YLL041C, strain sdh2, stronger effect = lower value): 0.968 | normalized growth (locus YLR027C, strain aat2, stronger effect = lower value): 0.961 | normalized growth [17]: 0.642 (active) | normalized growth (locus YLR221C, strain rsa3, stronger effect = lower value): 0.93 | normalized growth (locus YLR258W, strain gsy2, stronger effect = lower value): 0.991 | normalized growth (locus YLR262C, strain YPT6 (second series), stronger effect = lower value): 0.976 | normalized growth (locus YLR320W, strain mms22, stronger effect = lower value): 0.95 | normalized growth (locus YLR342W, strain FKS1, stronger effect = lower value): 0.971 | normalized growth (locus YLR357W, strain rsc2, stronger effect = lower value): 0.975 | normalized growth (locus YLR370C, strain arc18, stronger effect = lower value): 0.954 | normalized growth (locus YLR384C, strain iki3, stronger effect = lower value): 0.954 | normalized growth (locus YML120C, strain ndi1, stronger effect = lower value): 0.944 | normalized growth (locus YMR058W, strain fet3, stronger effect = lower value): 0.953 | normalized growth (locus YMR125W, strain sto1, stronger effect = lower value): 0.979 | normalized growth (locus YMR129W, stronger effect = lower value): 0.998 | normalized growth (locus YMR205C, strain PFK2, stronger effect = lower value): 0.949 | normalized growth (locus YMR231W, strain pep5, stronger effect = lower value): 0.984 | normalized growth (locus YNL071W, strain lat1, stronger effect = lower value): 0.981 | normalized growth [19]: 0.773 (active) | normalized growth (locus YNL209W, strain ssb2, stronger effect = lower value): 0.981 | normalized growth (locus YNL248C, strain rpa49, stronger effect = lower value): 0.957 | normalized growth (locus YNL322C, strain KRE1 (second series), stronger effect = lower value): 0.941 | normalized growth (locus YNR049C, strain mso1, stronger effect = lower value): 0.959 | normalized growth (locus YOR001W, strain rrp6, stronger effect = lower value): 0.982 | normalized growth (locus YOR070C, strain gyp1, stronger effect = lower value): 0.981 | normalized growth (locus YOR080W, strain dia2, stronger effect = lower value): 0.961 | normalized growth (locus YOR083W, strain WHI5, stronger effect = lower value): 0.965 | normalized growth (locus YOR106W, strain vam3, stronger effect = lower value): 0.926 | normalized growth [23]: 0.792 (active) | normalized growth (locus YOR265W, strain rbl2, stronger effect = lower value): 0.98 | normalized growth (locus YOR270C, strain vph1, stronger effect = lower value): 0.973 | normalized growth (locus YOR290C, strain snf2, stronger effect = lower value): 0.917 | normalized growth (locus YPL051W, strain arl3, stronger effect = lower value): 0.97 | normalized growth (locus YPL078C, strain atp4, stronger effect = lower value): 0.966 | normalized growth (locus YPL106C, strain sse1, stronger effect = lower value): 0.977 | normalized growth (locus YPL240C, strain hsp82, stronger effect = lower value): 0.982 | normalized growth [24]: 0.773 (active)

Source: PubChem BioAssay AID1159580 (chemical genetic matrix, 2015)
